Structures are written as SMILES. Compounds without any hit were thinned out: in the full panel of roughly 83,000, 20% have a hit.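 The test compound was applied at a single concentration to cells in 96-well plates for 48 hours, and percent growth was recorded.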 Active and inactive are the calls of the source. Rule for the calls: active = growth percent below 10; inactive = the rest.

Among the data in PubChem BioAssay (NCI) are growth values, retold here.

This assay has as its system MDA-MB-468 breast. Nature of the assay: NCI-60 one-dose screen, 48 h (100 = growth as untreated, 0 = no growth, -100 = all killed). Particulars: 10 µM unless noted.
Regarding `NCCNc1nc2ccccc2c2c(=O)c3cccc(F)c3sc12`, the growth is 70.6% (inactive).
For the molecule `CCCCCN1C=C/C(=C\C(=O)N(C)c2ccc(OC(F)(F)F)cc2)c2ccccc21`, the growth was 80.4% (inactive).
Consider `COC(=O)/C=C1\Sc2cc(F)ccc2NC1=O`, for which the growth was 99.8% (inactive).
As for `Cc1nc2c3c(ncn2n1)Oc1c(c(=O)[nH]c2ccccc12)C3c1ccc(Cl)cc1` (centres undefined), the growth was 109% (inactive).
On to `CN1C(=O)N(C)C2NC(N/N=C/c3ccccc3)=NC21` (centres undefined), for which the growth is 95.9% (inactive).
Take `C#CCCCCCCC[C@@H]1OC(=O)[C@H]([C@@H](C)CC)NC(=O)[C@H]([C@@H](C)CC)NC(=O)CC(=O)[C@@H]1C`: the growth is 95.3% (inactive).
Turning to `CC/C=C/[C@@H]1C=C[C@@H]2CCC[C@H]2[C@@H]1CC[C@H](O)[C@H](C)N`, the growth was -76.6% (active).
Take `O=C1OC[C@H]2[C@H](c3ccc(O)c(O)c3)c3cc(O)c(O)cc3C[C@H]12`: the growth is 93.3% (inactive).
On to `O=C(/C=C/c1ccccc1)C(Br)C(Br)c1ccccc1` (centres undefined), for which the growth is -38.1% (active).
On to `C=C(C)C1CCC(=C)C2CCC3(C)OC12/C=C(/COC(C)=O)CCC3O` (centres undefined), for which the growth was 115% (inactive).
As for `O=C1CSC(c2ccccc2Cl)N1c1nnc(Cn2nnc3ccccc32)o1` (centres undefined), the figure is 82.7% (inactive); as for `COC1OC2COC(c3ccccc3)OC2C(=O)C1NC(=O)c1ccccc1` (centres undefined), 113% (inactive).
In the case of `COc1cc(C(=O)/C=C/c2sc(Cl)nc2Cl)cc(OC)c1OC`, the growth is -50.9% (active).
Take `CCCCCCCCCCCCCC[n+]1ccc2c(C)c3c(c(C)c2c1)c1cc(O)ccc1n3CC`: the growth is -63.6% (active).
In the case of `CCOc1cccc(NC2=C(Br)C(=O)C(C)=C(C)C2=O)c1`, the growth is -65.7% (active).
Take `CN(C)N=Nc1nn(C(=O)Nc2ccc(Cc3ccccc3)cc2)c2ccccc12`: the growth is 69.2% (inactive).
Turning to `COc1ccc(C(=O)c2cc(OC)c(OC)c(OC)c2)cc1O`, the growth was -14.4% (active).
Regarding `CO[C@@H](C(=O)N1Cc2[nH]nc(NC(=O)c3ccc(N4CCN(C)CC4)cc3)c2C1)c1ccccc1`, the growth is 50.7% (inactive).
For `CC(C)(C)OC(=O)N1C/C(=C\c2ccccc2)C(=O)/C(=C/c2ccccc2)C1`, the growth is 112% (inactive).
As for `CC(C)(C)n1cc(-c2ccnc(NCCNS(=O)(=O)c3ccc(C(F)(F)F)cc3)c2)c(-c2ccccc2)n1`, the figure is 89.1% (inactive); as for `COc1ccccc1-n1cc(C#N)c(N)c1C(=O)c1ccc(C)cc1`, 46.2% (inactive).
As to `O=c1[nH]ccc2nc(N3CCC(O)CC3)nc(Nc3cccc(C(F)(F)F)c3)c12`, the growth was 14.5% (inactive).
Consider `COc1cc(-c2cc3ncccc3c3[nH]c(=O)c4cccnc4c23)cc(OC)c1OC`, for which the growth is -10.5% (active).
As for `COc1cc(C(=O)c2cc(C(C)=O)c3ccc(C)cn23)cc(OC)c1OC`, the figure is -2.89% (active); as for `Nc1n[nH]c2cccc(C#Cc3cccc(C(=O)Nc4cccc(C(F)(F)F)c4)c3)c12`, 101% (inactive).
With `Cc1ccccc1NC(=O)c1sc2nc(C)c(C(=O)/C=C/c3ccccc3)cc2c1N`, the growth was 9.61% (active).
As for `CC1(C)C(=O)/C(=C\c2cccnc2)C[C@]2(C)[C@H]3CC[C@@H]4[C@@H](C(=O)/C=C/c5ccncc5)CC[C@@]4(C)[C@]3(C)CC[C@@H]12`, the figure is -5.14% (active); as for `COc1ccc(-c2nc(-c3ccccc3)c(-c3ccccc3)[nH]2)cc1OC1CCCC1`, 40.4% (inactive); as for `Cc1ccc(C)c(C(O)(c2cc(C)ccc2C)C2(O)CCCCC2)c1`, 90.5% (inactive).
For the molecule `CCCNc1nc2ccccc2c2c(=O)c3cccc(Cl)c3sc12`, the growth was 36.2% (inactive).
With `O=C1C=CC[C@H](/C=C/c2ccccc2)O1`, the growth was 10.2% (inactive).
The same measure for `C=CCc1c(O)c(C(=O)/C=C/c2ccc(Cl)cc2)c(OC)c2ccoc12`: 19.9% (inactive).
Consider `O=C1C=C(C(O)c2ccc(O)cc2)C(=O)c2ccccc21` (centres undefined), for which the growth is 111% (inactive).
For the molecule `OCC1OC(OC2C(O)C(CO)OC2(CO)OC2OC(CO)C(O)C(O)C2O)C(O)C(O)C1O` (centres undefined), the growth was 112% (inactive).
Consider `O=C(Nc1ccc(Nc2ccncc2)cc1)c1ccc(C(=O)Nc2ccc(Nc3ccncc3)cc2)cc1`, for which the growth is 2.69% (active).
Turning to `Oc1c(I)cc(-c2nc3ccccc3s2)cc1CN(Cc1ccccn1)Cc1ccccn1`, the growth was -11.4% (active).
On to `CCNC(=O)OCCc1c2ccccc2nc2ccccc12`, for which the growth was 108% (inactive).
As to `NN=C(c1ccc(Cl)cc1)c1ccc(Cl)cc1`, the growth is 111% (inactive).
Regarding `Cc1ccc(C(=O)Nc2ccc(Cl)cc2C(=O)NCc2ccccc2)cc1`, the growth was 83% (inactive).
